# Laboratory results taken from publication PMC7862700, “An all-to-all approach to the identification of sequence-specific readers for epigenetic DNA modifications on cytosine”.
# Columns and labels:
# Assay in all cases: DAPPL (digital affinity profiling via proximity ligation, sequencing); 10 mM Tris-HCl pH 7.5, 50 mM NaCl, 1 mM DTT, 4% glycerol, room temperature, 30 min; GST-TFs on glutathione beads, 16-mer random dsDNA library, 0.1% formaldehyde crosslink after washing; high values mean tight binding
# Settings in all cases: protein: recombinant; tags: N-terminal GST; dsDNA, one strand shown
# FLI1 = biological target: T1, FLI1 (Homo sapiens, UniProt Q01543 1-452)
# T1 sequence: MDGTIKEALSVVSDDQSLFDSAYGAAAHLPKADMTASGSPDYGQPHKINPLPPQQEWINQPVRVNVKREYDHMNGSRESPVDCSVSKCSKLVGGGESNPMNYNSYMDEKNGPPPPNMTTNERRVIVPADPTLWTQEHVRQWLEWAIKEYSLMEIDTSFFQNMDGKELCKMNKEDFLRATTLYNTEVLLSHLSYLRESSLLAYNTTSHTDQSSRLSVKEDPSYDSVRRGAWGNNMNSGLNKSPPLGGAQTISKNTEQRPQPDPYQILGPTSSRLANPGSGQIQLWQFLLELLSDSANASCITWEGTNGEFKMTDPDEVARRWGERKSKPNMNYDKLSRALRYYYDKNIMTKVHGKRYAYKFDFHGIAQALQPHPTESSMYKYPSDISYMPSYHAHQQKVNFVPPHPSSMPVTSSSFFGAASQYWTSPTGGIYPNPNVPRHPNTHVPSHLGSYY
# In short: (§1)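 Sequencing on an Illumina NextSeq500 followed washing, crosslinking with 0.1% formaldehyde, proximity ligation (BsaI/T4 ligase, 1 h, 37 °C) and PCR amplification of pools that had been incubated for 30 min at room temperature with 200 nmole of a random double-stranded 16-mer DNA library in Tris/NaCl/DTT/glycerol buffer. Each pool held DNA-barcoded human transcription factors, expressed in yeast as GST fusions and captured on glutathione beads, plus a tag-only sample. Binding signal is a hexamer's read frequency for a factor divided by its frequency in the tag-only sample.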
# GABPA = biological target: T2, GABPA (Homo sapiens, UniProt Q06546 1-454)
# T2 sequence: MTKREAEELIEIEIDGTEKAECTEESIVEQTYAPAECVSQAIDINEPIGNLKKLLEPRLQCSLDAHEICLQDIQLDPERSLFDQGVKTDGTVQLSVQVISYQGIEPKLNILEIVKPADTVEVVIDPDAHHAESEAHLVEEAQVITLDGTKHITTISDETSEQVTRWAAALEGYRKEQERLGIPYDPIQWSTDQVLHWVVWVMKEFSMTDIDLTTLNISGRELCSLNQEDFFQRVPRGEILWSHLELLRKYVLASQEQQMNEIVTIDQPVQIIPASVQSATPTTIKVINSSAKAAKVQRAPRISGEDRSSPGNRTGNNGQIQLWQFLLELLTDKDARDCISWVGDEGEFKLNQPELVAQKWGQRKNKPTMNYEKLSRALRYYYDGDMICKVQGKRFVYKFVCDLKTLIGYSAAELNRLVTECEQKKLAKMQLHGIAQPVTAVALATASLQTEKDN
# In short: as §1
# ERG = biological target: T3, ERG (Homo sapiens, UniProt P11308 1-479)
# T3 sequence: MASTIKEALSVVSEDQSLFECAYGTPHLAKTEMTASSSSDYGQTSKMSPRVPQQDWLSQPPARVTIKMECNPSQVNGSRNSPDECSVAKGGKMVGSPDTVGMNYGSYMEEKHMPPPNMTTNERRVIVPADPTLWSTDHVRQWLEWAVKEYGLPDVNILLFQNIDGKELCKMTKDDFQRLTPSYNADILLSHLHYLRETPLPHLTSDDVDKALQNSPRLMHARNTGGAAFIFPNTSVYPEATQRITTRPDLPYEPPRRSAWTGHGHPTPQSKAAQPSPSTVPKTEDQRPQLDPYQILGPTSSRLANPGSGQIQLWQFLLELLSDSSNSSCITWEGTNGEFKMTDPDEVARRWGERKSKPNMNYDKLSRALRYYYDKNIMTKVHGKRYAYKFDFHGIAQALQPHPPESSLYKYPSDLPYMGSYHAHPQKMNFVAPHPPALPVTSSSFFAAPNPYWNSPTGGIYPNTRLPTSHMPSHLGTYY
# In short: as §1
# EHF = biological target: T4, EHF (Homo sapiens, UniProt Q9NZC4 1-300)
# T4 sequence: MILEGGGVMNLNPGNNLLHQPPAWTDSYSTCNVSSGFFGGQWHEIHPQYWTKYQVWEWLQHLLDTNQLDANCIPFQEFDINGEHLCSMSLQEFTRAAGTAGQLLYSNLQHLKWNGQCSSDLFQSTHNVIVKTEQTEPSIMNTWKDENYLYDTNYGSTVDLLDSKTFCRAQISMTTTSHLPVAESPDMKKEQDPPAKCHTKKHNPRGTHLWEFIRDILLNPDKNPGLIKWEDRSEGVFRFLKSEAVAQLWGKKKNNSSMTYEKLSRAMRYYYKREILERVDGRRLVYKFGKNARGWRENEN
# In short: as §1
# SPI1 = SPI1 (Homo sapiens, UniProt P17947 1-270)
# In short: as §1
# SPIB = SPIB (Homo sapiens, UniProt Q01892 1-262)
# SPIB, sequence (Q01892 whole entry): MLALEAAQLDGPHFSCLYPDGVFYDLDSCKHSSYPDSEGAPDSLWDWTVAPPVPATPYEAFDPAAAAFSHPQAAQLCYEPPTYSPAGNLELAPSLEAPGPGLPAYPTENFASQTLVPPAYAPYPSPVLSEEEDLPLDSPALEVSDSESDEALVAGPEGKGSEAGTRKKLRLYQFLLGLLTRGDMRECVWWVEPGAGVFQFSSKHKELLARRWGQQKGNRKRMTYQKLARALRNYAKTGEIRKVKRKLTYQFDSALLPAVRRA
# In short: as §1
# ELK3 = biological target: T5, ELK3 (Homo sapiens, UniProt P41970 1-407)
# T5 sequence: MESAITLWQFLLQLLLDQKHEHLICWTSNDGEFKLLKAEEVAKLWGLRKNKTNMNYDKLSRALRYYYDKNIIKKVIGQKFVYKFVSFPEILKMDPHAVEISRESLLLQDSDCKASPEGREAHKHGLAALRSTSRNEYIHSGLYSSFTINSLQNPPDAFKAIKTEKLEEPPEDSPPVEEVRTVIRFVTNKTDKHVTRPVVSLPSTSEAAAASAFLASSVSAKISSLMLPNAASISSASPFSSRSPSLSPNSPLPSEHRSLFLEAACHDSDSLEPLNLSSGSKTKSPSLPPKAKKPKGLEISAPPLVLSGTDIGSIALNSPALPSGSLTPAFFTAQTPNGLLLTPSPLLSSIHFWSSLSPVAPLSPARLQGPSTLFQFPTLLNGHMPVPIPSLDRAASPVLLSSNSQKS
# In short: as §1
# FEV = biological target: T6, FEV (Homo sapiens, UniProt Q99581 1-238)
# T6 sequence: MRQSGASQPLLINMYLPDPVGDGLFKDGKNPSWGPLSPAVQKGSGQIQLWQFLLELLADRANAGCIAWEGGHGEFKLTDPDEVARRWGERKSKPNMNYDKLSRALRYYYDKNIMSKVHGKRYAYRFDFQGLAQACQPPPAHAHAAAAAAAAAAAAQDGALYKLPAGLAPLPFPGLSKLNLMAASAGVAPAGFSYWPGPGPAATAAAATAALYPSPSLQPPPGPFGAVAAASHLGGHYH
# In short: as §1
# SPIC = biological target: T7, SPIC (Homo sapiens, UniProt Q8N5J4 1-248)
# T7 sequence: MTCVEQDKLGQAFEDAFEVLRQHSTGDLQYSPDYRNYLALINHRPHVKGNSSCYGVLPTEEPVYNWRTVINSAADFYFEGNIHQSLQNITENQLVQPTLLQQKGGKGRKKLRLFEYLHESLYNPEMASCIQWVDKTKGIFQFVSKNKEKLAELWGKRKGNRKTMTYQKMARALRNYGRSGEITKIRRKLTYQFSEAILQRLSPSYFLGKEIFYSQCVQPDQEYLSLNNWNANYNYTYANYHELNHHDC
# In short: as §1
# ELF4 = ELF4 (Homo sapiens, UniProt Q99607 1-663)
# ELF4, sequence (Q99607 whole entry): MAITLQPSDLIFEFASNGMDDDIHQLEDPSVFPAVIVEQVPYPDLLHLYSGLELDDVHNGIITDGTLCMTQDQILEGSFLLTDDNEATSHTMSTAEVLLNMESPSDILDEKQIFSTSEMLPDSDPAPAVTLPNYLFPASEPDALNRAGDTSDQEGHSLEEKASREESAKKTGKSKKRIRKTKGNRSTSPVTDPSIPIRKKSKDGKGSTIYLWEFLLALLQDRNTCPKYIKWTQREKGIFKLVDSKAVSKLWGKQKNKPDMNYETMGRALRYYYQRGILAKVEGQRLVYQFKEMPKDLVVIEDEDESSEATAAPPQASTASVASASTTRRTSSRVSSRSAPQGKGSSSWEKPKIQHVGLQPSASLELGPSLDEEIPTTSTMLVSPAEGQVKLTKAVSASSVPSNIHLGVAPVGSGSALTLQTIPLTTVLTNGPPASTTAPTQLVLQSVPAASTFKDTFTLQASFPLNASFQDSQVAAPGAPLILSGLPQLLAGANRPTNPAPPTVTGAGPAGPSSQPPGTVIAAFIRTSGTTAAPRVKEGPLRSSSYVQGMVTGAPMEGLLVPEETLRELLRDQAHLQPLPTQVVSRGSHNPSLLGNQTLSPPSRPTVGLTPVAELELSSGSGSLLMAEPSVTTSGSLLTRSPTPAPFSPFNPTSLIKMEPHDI
# In short: as §1
# ELK4 = biological target: T8, ELK4 (Homo sapiens, UniProt P28324-2 1-405)
# T8 sequence: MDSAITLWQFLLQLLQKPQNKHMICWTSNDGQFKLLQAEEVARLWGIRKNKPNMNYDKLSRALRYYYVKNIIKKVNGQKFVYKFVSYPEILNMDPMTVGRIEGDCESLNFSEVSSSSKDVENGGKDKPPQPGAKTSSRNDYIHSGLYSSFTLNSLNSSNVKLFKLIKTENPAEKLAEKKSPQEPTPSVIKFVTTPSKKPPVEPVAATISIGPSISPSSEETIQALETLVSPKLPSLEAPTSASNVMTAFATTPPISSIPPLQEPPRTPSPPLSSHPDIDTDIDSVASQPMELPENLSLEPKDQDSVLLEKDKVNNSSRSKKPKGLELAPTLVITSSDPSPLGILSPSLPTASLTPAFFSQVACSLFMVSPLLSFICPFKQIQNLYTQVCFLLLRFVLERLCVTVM
# In short: as §1
# ERF = biological target: T9, ERF (Homo sapiens, UniProt P50548 1-548)
# T9 sequence: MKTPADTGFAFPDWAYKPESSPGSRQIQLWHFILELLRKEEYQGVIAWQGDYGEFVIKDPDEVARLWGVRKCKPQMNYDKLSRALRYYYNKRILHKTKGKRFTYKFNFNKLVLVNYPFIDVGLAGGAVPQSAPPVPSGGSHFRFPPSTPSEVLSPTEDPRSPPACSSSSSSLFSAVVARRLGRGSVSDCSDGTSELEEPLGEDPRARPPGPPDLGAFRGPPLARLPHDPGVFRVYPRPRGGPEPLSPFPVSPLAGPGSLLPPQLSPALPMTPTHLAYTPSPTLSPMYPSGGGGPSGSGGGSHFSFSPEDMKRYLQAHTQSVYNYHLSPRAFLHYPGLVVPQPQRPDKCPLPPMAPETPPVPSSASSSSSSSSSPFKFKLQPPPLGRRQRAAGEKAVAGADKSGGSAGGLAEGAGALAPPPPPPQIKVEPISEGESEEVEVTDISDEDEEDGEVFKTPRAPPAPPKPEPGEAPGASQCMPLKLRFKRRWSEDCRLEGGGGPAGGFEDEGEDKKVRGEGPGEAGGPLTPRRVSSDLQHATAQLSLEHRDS
# In short: as §1
# ETV3L = biological target: T10, ETV3L (Homo sapiens, UniProt Q6ZN32 1-361)
# T10 sequence: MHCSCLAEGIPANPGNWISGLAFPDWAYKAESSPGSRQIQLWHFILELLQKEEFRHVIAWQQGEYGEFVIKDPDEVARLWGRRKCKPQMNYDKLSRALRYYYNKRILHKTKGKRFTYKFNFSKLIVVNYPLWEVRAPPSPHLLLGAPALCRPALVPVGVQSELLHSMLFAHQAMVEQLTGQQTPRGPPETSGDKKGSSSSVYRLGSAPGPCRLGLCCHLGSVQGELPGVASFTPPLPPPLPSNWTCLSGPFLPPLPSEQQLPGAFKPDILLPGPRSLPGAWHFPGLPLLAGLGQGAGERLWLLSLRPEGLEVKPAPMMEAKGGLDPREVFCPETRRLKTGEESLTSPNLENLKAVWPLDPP
# In short: as §1
# ETS2 = biological target: T11, ETS2 (Homo sapiens, UniProt P15036 1-469)
# T11 sequence: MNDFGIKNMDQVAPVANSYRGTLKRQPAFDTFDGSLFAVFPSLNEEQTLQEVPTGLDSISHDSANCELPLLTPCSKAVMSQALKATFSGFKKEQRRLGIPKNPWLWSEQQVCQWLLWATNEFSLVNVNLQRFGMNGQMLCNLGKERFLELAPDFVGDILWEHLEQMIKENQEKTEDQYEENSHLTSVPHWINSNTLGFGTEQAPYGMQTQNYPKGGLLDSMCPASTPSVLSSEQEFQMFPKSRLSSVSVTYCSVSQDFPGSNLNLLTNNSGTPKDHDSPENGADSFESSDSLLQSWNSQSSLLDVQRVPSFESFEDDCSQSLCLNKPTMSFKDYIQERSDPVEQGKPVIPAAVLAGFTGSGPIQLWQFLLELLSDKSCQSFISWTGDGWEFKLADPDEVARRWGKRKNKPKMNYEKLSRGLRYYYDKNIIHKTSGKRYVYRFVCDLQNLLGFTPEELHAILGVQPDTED
# In short: as §1
# ETV7 = biological target: T12, ETV7 (Homo sapiens, UniProt Q9Y603 1-341)
# T12 sequence: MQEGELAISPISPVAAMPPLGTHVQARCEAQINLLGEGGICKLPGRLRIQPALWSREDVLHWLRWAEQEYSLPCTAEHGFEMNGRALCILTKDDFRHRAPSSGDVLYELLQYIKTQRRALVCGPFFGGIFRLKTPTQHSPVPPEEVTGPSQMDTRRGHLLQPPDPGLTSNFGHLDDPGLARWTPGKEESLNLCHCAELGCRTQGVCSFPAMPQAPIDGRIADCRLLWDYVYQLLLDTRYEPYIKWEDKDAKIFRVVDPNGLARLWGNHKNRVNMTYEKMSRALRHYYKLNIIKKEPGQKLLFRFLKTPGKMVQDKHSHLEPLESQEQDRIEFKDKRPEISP
# In short: as §1
# ELF5 = biological target: T13, ELF5 (Homo sapiens, UniProt Q9UKW6-2 1-255)
# T13 sequence: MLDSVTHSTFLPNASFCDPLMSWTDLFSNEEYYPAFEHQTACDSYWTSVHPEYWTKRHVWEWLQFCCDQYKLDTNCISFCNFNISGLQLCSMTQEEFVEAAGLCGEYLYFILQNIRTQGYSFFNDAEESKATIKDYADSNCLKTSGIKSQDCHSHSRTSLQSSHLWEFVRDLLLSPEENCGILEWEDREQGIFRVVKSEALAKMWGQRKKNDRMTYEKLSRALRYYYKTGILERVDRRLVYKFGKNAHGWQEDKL
# In short: as §1
# ETV6 = ETV6 (Homo sapiens, UniProt P41212 1-452)
# ETV6, sequence (P41212 whole entry): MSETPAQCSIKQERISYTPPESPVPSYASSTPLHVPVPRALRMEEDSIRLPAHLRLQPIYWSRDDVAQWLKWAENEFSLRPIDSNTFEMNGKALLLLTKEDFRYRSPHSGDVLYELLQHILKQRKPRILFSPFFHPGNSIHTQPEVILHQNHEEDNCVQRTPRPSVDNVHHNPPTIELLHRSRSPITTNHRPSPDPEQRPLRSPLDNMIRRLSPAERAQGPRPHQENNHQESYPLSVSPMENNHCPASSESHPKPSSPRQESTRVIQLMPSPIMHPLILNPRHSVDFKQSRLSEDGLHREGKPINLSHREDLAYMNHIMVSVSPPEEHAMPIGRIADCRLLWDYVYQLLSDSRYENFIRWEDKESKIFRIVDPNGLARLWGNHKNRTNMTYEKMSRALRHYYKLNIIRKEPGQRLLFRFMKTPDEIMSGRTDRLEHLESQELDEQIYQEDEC
# In short: as §1
sequence,measurement,setting,value
GGTAAC,binding signal,FLI1,"1.1 fold enrichment (6-mer frequency, TF over GST control)"
same,binding signal,GABPA,"1.03 fold enrichment (6-mer frequency, TF over GST control)"
same,binding signal,ERG,"1.01 fold enrichment (6-mer frequency, TF over GST control)"
same,binding signal,EHF,"1.09 fold enrichment (6-mer frequency, TF over GST control)"
same,binding signal,SPI1,"1.02 fold enrichment (6-mer frequency, TF over GST control)"
same,binding signal,SPIB,"1.02 fold enrichment (6-mer frequency, TF over GST control)"
same,binding signal,ELK3,"1 fold enrichment (6-mer frequency, TF over GST control)"
same,binding signal,FEV,"1.05 fold enrichment (6-mer frequency, TF over GST control)"
same,binding signal,SPIC,"1.03 fold enrichment (6-mer frequency, TF over GST control)"
same,binding signal,ELF4,"1.01 fold enrichment (6-mer frequency, TF over GST control)"
same,binding signal,ELK4,"1.03 fold enrichment (6-mer frequency, TF over GST control)"
same,binding signal,ERF,"1 fold enrichment (6-mer frequency, TF over GST control)"
same,binding signal,ETV3L,"1 fold enrichment (6-mer frequency, TF over GST control)"
same,binding signal,ETS2,"1.02 fold enrichment (6-mer frequency, TF over GST control)"
same,binding signal,ETV7,"1.05 fold enrichment (6-mer frequency, TF over GST control)"
same,binding signal,ELF5,"1.02 fold enrichment (6-mer frequency, TF over GST control)"
same,binding signal,ETV6,"1.04 fold enrichment (6-mer frequency, TF over GST control)"
